Experimental data reported in PubChem BioAssay (NCATS).
Values joined by “and” are separate entries in the source; they are usually repeats but may differ in a detail not shown here. Equal entries are not always repeated. Inconclusive results are not listed. Active and inactive are the calls of the source. Calls follow the shape of the dose curve; as a rule, active = well fitted curve in the direction sought with a large enough effect; inconclusive = small, poorly fitted or top-dose-only effect, or another doubt; inactive = no such curve, though single readings can be large; an effect the other way counts as inactive or inconclusive.

Assays:
[1] = molecular target: Glutathione peroxidase 1 (Homo sapiens) (UniProt P07203); test: Primary qHTS Assay for Inhibitors of Recombinant Selenoprotein Glutathione Peroxidase 1 (GPX1) (AID 1845191); also: nearly all actives have a fitted effect of over 65% in size; also: potency is read from the fitted curve at half-maximal effect; as to activity, negative = inhibition: % is scaled to controls: 0 for no effect and ±100 for the full control effect
Outline: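 Recombinant GPX1 (10 nM final) was preincubated with compound for 30 min at room temperature, then reacted with 1 mM GSH, 0.5 mM CHP, 0.5 mM NADPH and 100 nM glutathione reductase; NADPH fluorescence (340/450 nm) was read at 0 and 15 min.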

[2] = molecular target: Phospholipid hydroperoxide glutathione peroxidase GPX4 (Homo sapiens) (UniProt P36969); test: Primary qHTS Assay for Inhibitors of Recombinant Selenoprotein Glutathione Peroxidase 4 (GPX4) (AID 1845192); also: nearly all actives have a fitted effect of over 65% in size; also: potency is read from the fitted curve at half-maximal effect; as to activity change, negative = inhibition: series mostly up to about 50 µM; % is scaled to controls: 0 for no effect and ±100 for the full control effect
Outline: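 GR-coupled readout: 100 nM GR, 1 mM GSH, 0.5 mM NADPH; NADPH fluorescence (ex 340/em 450 nm) read at t=0 and after 15 min RT. GPX4 200 nM, preincubated 30 min with compound; substrate 0.5 mM CHP.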

[3] = molecular target: Luciferin 4-monooxygenase (Photinus pyralis) (UniProt P08659); test: Primary firefly luciferase (FLuc) qHTS assay for identification of artifact compounds. (AID 1845220);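 also: series mostly up to about 54 µM; plate controls were DMSO vehicle for no effect and no enzyme for full effect; nearly all actives have a fitted effect of over 60% in size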
Outline: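 qHTS, 15 min compound preincubation with substrate (10 uM luciferin, 10 uM ATP) at RT, then 10 nM FLuc; 5 min; luminescence; % inhibition vs no-enzyme/DMSO controls, 4-parameter Hill fit.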

[4] = Primary redox qHTS assay for identification of artifact compounds. (AID 1845223); also: potency is read from the fitted curve at half-maximal effect;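 as to redox activity (% of DA3003): 0% = DMSO and 100% = reference compound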
Outline: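 Amplex Red (25 uM) and HRP (250 mU/mL) in HBSS, with compounds for 15 min, then 250 uM DTT for 30 min, room temperature, dark. Fluorescence 525/598 nm read; normalized to DMSO and 10 uM DA3003; Hill fit.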

[5] = Primary fluorescence-based thiol-reactive (MSTI) qHTS assay for identification of artifact compounds. (AID 1845221); also: nearly all actives have a fitted effect of over 65% in size; also: potency is read from the fitted curve at half-maximal effect;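 as to activity change, negative = thiol reactive: series mostly up to about 54 µM; thiol-reactive compounds lower the probe fluorescence signal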
Outline: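 Probe: MSTI 4 uM, PBS pH 7.4, 2% DMSO. Incubation 1 h, RT, light-protected. Readout fluorescence 525/598 nm.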

[6] = test system: Nanoluciferase (engineered Oplophorus gracilirostris luciferase); test: Primary Nanoluciferase (NLuc) qHTS assay for identification of artifact compounds. (AID 1845222);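 also: series mostly up to about 54 µM; 0% = DMSO and -100% = no enzyme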
Outline: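 Luminescence read-out of secreted NLuc in S16 cell conditioned medium (1:55); compounds tested with 15 min RT preincubation, then Nano-Glo substrate 1:100, 5 min. % inhibition vs no-enzyme and DMSO controls, 4-parameter Hill fit.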

Sequence of Phospholipid hydroperoxide glutathione peroxidase GPX4 (Homo sapiens) (P36969 whole entry, looked up): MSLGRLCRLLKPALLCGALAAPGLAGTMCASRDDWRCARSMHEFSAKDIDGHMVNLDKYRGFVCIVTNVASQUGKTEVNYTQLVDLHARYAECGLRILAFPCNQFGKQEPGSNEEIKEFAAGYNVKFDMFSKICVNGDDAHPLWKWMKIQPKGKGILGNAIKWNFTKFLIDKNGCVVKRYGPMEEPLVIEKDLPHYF
Sequence of Glutathione peroxidase 1 (Homo sapiens) (P07203 whole entry, looked up): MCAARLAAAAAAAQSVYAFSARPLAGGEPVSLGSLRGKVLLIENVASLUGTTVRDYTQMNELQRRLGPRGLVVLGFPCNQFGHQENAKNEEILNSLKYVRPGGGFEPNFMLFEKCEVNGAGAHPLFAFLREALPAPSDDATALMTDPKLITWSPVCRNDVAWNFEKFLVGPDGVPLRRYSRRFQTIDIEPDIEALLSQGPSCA

O=C1Cc2c([nH]c3ccc(Br)cc23)-c2ncccc2N1
inactive: Potency [1] | Potency [2] | Potency [3] | Potency [4]

CC(=O)OC/C(=C/C(=O)O)CC[C@@H]1C(C=O)=CC[C@@H]2C(C)(C)CCC[C@@]12C
inactive: Potency [1] | Potency [2] | Potency [5] | Potency [6]

CC(C)Nc1nc(Nc2ccccc2)nc(-c2ccccc2)n1
inactive: Potency [1] | Potency [2] | Potency [5] | Potency [6] | Potency [4]

COc1ccccc1-c1ccc(-c2cn(C(=O)N3CCCCC3Cc3ccccc3)nn2)cc1 (stereo unspecified)
inactive: Potency [1] | Potency [2] | Potency [5] | Potency [6] | Potency [4]

C=C1C(=O)OC[C@@H]1C/C=C(\C)CC1CC(C)C(=O)O1 (stereo partly specified)
inactive: Potency [1] | Potency [2] | Potency [6]
active: Potency [5] 8.44 µM

CNc1nc(Nc2ccc(C(=O)N3CCOCC3)cc2OC)nc2[nH]cc(Cl)c12
inactive: Potency [1] | Potency [2] | Potency [6] | Potency [4]
active: Potency [5] 1.68 µM

CC(C)c1ccc(-c2cc(=O)c3ccccc3o2)cc1
inactive: Potency [1] | Potency [2] | Potency [5] | Potency [6] | Potency [4]

C=C1C(=O)OC2/C=C(\CO)CC/C=C(\C=O)C(OC)C(OC(=O)C(C)CC)C12 (stereo unspecified)
inactive: Potency [1] | Potency [2] | Potency [6] | Potency [4]
active: Potency [5] 4.12 µM

C/C=C(\C)C(=O)O[C@@H]1[C@@H](C)[C@]2(O)[C@@H]3C=C(C)C(=O)[C@H]3CC(CO)=C[C@H]2C2C(C)(C)[C@@]21OC(=O)C(C)CC (stereo partly specified)
inactive: Potency [1] | Potency [2] | Potency [5] | Potency [6] | Potency [4]

Cc1cc(C(=O)Nc2cc(Nc3ccc4c(/C=C/c5ccccn5)n[nH]c4c3)ccc2F)n(C)n1
active: Potency [5] 11.9 µM
inactive: Potency [1] | Potency [2] | Potency [6] | Potency [4]

C=C1CC[C@@H]2[C@](C)(CO)[C@H](O)CC[C@@]2(C)[C@@H]1C/C=C1/C(=O)OCC1O (stereo partly specified)
inactive: Potency [1] | Potency [2] | Potency [5] | Potency [6]

COCCN(C(=O)c1cc(OC)c(OC)c(OC)c1)c1nc(-c2ccccc2)cs1
inactive: Potency [1] | Potency [2] | Potency [5] | Potency [6] | Potency [4]

O=C(Nc1ccc(-c2ccc(Cl)c(Cl)c2)cc1)C1=C(O)c2ccccc2S(=O)(=O)N1
inactive: Potency [1] | Potency [2] | Potency [5] | Potency [6] | Potency [4]

COc1cc(N2CCOCC2)ccc1NC(=O)c1csc(-c2cccnc2)n1
inactive: Potency [1] | Potency [2] | Potency [6] | Potency [4]
active: Potency [5] 2.38 µM

CC1(C)Oc2ncnc(N)c2N=C1c1ccc(C23CCC(CC(=O)O)(CC2)CC3)cc1
inactive: Potency [1] | Potency [2] | Potency [5] | Potency [6] | Potency [4]

O=C(CSc1nc2ccccc2c(=O)n1-c1ccccc1)Nc1ccc2c(c1)CCC2
inactive: Potency [1] | Potency [2] | Potency [5] | Potency [6] | Potency [4]

COC1CCN(C(=O)c2cc(Cc3n[nH]c(=O)c4ccccc34)ccc2F)CC1
inactive: Potency [1] | Potency [2] | Potency [5] | Potency [6]

CCCCC1CCN(CCCN2C(=O)CCc3ccccc32)CC1
inactive: Potency [1] | Potency [2] | Potency [5] | Potency [6] | Potency [4]

CCOC(=O)c1cnc2ccc(-c3cncc(NS(=O)(=O)c4ccccc4)c3)cn12
inactive: Potency [1] | Potency [2] | Potency [5] | Potency [6] | Potency [4]

COc1cc2c(cc1O)C1(Cc3ccc4c(c3C1O)OCO4)[N+](C)([O-])CC2 (stereo unspecified)
active: Potency [5] 5.21 µM
inactive: Potency [1] | Potency [2] | Potency [6]

C[C@@H]1O[C@@H](O[C@H]2[C@@H]3C=CO[C@@H](O[C@@H]4O[C@H](CO)[C@@H](O)[C@H](O)[C@H]4O)[C@@H]3[C@@]3(CO)O[C@@H]23)[C@H](O)[C@H](OC(=O)/C=C/c2ccccc2)[C@H]1O
inactive: Potency [1] | Potency [2] | Potency [5] | Potency [6] | Potency [4]

NCC1CCN(c2nccc(-c3ccc4ccccc4c3)n2)CC1
inactive: Potency [1] | Potency [2] | Potency [5] | Potency [6] | Potency [4]

CC(=O)O[C@@H]1C[C@]2(C)[C@@]3(CCC4[C@@]5(C)CC[C@H](O[C@@H]6O[C@H](C(=O)O)[C@@H](O)[C@H](OC7OC(CO)C(O)C(O)[C@H]7O[C@@H]7O[C@@H](C)[C@H](O)[C@@H](O)[C@H]7O[C@@H]7OC[C@](O)(CO)[C@H]7O)[C@H]6OC6OC(CO)C(O)C(O)C6O)C(C)(C)C5CC[C@]42C)OC[C@@]12CCC(C)(C)CC23 (stereo partly specified)
inactive: activity, negative = inhibition [1] -11.2% [at 9.52 µM] | activity change, negative = inhibition [2] -2.16% [at 9.73 µM] | activity change, negative = thiol reactive [5] 238% [at 11.5 µM] | activity, negative = inhibition [6] 0.912% [at 11.6 µM] | redox activity (% of DA3003) [4] 8.79% [at 11.5 µM]

CN(C)c1ccc(NC(=O)NS(=O)(=O)c2ccc(Cl)cc2)cc1
active: Potency [5] 1.89 µM | Potency [4] 3.36 µM
inactive: Potency [1] | Potency [2] | Potency [6]

Cc1nc(-c2cn3c(n2)-c2ccc(-c4cnn(C(C)(C)C(N)=O)c4)cc2OCC3)n(C(C)C)n1
inactive: Potency [1] | Potency [5] | Potency [6]
active: Potency [2] 14.3 µM and 20.2 µM

c1ccc(-c2cnn3cc(-c4ccc(OCCN5CCOCC5)cc4)cnc23)cc1
inactive: Potency [1] | Potency [2] | Potency [5] | Potency [6]

CCCN1CCC=C(c2cc(-c3ccc(C)cc3)no2)C1
inactive: Potency [1] | Potency [2] | Potency [5] | Potency [6] | Potency [4]

CC(=O)OC1CC(C)C2(CCC3(CC(=O)OC3O)O2)C2(C)CCCC(C)(C)C12 (stereo unspecified)
inactive: Potency [1] | Potency [2] | Potency [5] | Potency [6] | Potency [4]

O=C(Nc1ccc2[nH]nc(-c3ccncc3)c2c1)[C@@H]1CCN(CC(=O)N2CCN(c3ccc(-c4ncccn4)cc3)CC2)C1
inactive: Potency [1] | Potency [2] | Potency [5] | Potency [6] | Potency [4]

COc1ccccc1N1CCN(c2ncnc3n[nH]c(Br)c23)CC1
inactive: Potency [1] | Potency [2] | Potency [5] | Potency [6] | Potency [4]

Cc1cc2sc(NC(=O)Cc3ccccc3)nc2cc1Cl
inactive: Potency [1] | Potency [2] | Potency [5] | Potency [6] | Potency [4]

COc1cccc(CN(C(=O)CC(C)(C)C)[C@H]2C[C@H](C(=O)N3CCNCC3)N(Cc3ccc4c(c3)OCO4)C2)c1
inactive: Potency [1] | Potency [2] | Potency [5] | Potency [6]

Cc1cc(F)ccc1-c1nc(NCCN=C(N)NC#N)nc2c1ccc(=O)n2-c1c(F)cccc1F
active: Potency [1] 20.2 µM | Potency [2] 22.7 µM
inactive: Potency [5] | Potency [6] | Potency [4]

O=C(Nc1nnc(-c2ccc3c(c2)OCCO3)o1)C1CCCCC1
inactive: Potency [1] | Potency [2] | Potency [5] | Potency [6] | Potency [4]
